High-throughput results as filed in PubChem BioAssay.
Compounds with a hit are over-represented: about 2.6% of the library has one in this group of screens.
MLLE-PAM2 inh: inhibitors of PABP1 MLLE–PAM2 peptide binding, primary screen, biochemical, fluorescence polarization, FITC-PAM2, GST-MLLE; inhibition, % at 20 µM; 360,000 compounds, 0.36% hits; AID 588489, 2011; in the data active = inhibition above about 35%, passing the limit was not always enough;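 note: plate controls were DMSO wells with GST-MLLE for no effect and wells lacking GST-MLLE protein for full effect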
PABP FP inh: PABP poly(A) RNA binding inhibitors, primary screen, biochemical, fluorescence polarization, uHTS; Polyadenylate-binding protein 1 (Homo sapiens), P11940; calls only at 35 µM; 290,000 compounds, 1% hits;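 note: calls also rest on retests at 20 µM and on dose response follow-up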
eIF4H FP inh: human eIF4H binding inhibitors, primary screen, translation initiation inhibitor project, biochemical, uHTS, fluorescence polarization | 290,000 compounds, 0.94% hits | AID 2012, 2009 | inhibition, % at 35 µM | eIF4H fluorescence polarization binding assay;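 note: calls also rest on retests at 20 µM and on dose response follow-up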
AI-2 QS mod: Vibrio harveyi AI-2 quorum sensing modulators, primary screen, JMH597 strain, luminescence/OD600 ratio; Vibrio harveyi JMH597 AI-2 luminescence/OD600 ratio, 9 h; hits give low values; strain lacks LuxN and CqsS sensors; 0 = neutral-control median; activity change, % at 7.5 µM; 300,000 compounds, 0.4% hits; in the data active = activity change below about -75%, passing the limit was not always enough; inconclusive = no clear call, values can overlap the other calls;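 note: luminescence divided by OD600 gain over 9 h not by final OD600 alone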
PHOSPHO1 block: PubChem AID 1565; recombinant PHOSPHO1, absorbance phosphatase assay; inhibition, % at 13.3 µM; 290,000 compounds, 1.1% hits; in the data active = inhibition above about 60%
Target sequence (Q8TCT1 whole entry, looked up): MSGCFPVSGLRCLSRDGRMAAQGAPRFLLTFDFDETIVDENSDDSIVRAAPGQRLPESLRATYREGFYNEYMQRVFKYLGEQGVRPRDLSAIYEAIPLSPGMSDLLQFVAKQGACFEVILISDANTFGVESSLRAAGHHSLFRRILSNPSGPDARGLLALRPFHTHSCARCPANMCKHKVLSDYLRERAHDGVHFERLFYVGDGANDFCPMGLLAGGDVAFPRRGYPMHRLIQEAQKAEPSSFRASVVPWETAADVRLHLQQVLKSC
ABCB6 inh MLPCN: ABCB6 transporter inhibitors, primary screen, K562-ABCB6 cells, flow cytometry, MLPCN library. ATP-binding cassette sub-family B member 6 (Homo sapiens), Q9NP58. K562-ABCB6 porphyrin accumulation, 1 h; hits give low values. fluorescence ratio to DMSO, % at 10 µM. 360,000 compounds, 0.19% hits;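 active = fluorescence ratio to DMSO below 75%, the collection mean minus 3 SD; inconclusive = too few cells collected in the well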;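 note: signal is porphyrin accumulated inside mitochondria; 100% equals median channel fluorescence of DMSO control wells; lower ratio means ABCB6 inhibition with less porphyrin fluorescence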
* hit, by the source's call; i = inactive; ? = inconclusive; . = not tested or not shown; + = active, no number. Unless noted, the rule behind the calls is not given here.

SMILES | MLLE-PAM2 inh | PABP FP inh | eIF4H FP inh | AI-2 QS mod | PHOSPHO1 block | ABCB6 inh MLPCN
CCc1cccc(NC(=O)C2CCCN(c3ncnc4c3nc3n4CCCCC3)C2)c1 (stereo not given) | -2.6 | i | -5.5 | 17.7 | 62.9* | 96.0
Cc1ccc2c([N+](=O)[O-])cccc2n1 | 8.6 | i | -10.3 | 4.6 | -1.5 | 102.0
CCN1CCc2c(C#N)c(N3CCOCC3)nc(NCCO)c2C1 | 78.8* | i | 40.8 | 12.6 | -6.1 | 95.0
CC1CCN(CCCNC(=O)c2ccc(N3CCCC3=O)cc2)CC1 | -6.6 | i | 1.1 | -7.4 | 63.6* | 104.0
CC(=O)Nc1ccc(/C=N/NC(=O)c2cc(-c3ccco3)nc3ccccc23)cc1 | 7.3 | i | 6.8 | 14.9 | 6.3 | 104.0
CCCCC1(C(=O)OCC)CC(CN2CCOCC2)OC1=O (stereo not given) | -7.4 | + | + | 14.8 | -29.9 | 100.0
COc1ccc(NC(=O)C2(C)Cc3c(-c4ccc5c(c4)OCO5)ccnc3O2)cn1 (stereo not given) | -8.8 | . | . | . | . | 99.0
O=C(CSc1nnc(-c2cnccn2)n1Cc1ccco1)c1ccc2ccccc2c1 | -13.3 | i | 5.0 | 18.0 | 85.5* | 92.0
O=C1NCCN(Cc2ccc(Cl)c(F)c2)C1CC(=O)N1CCc2ccccc2C1 (stereo not given) | 25.0 | i | 53.8* | -9.9 | 2.3 | 104.0
CCN1CCN(c2ccc(N3CCN(S(=O)(=O)c4cccc([N+](=O)[O-])c4)CC3)nn2)CC1 | -0.6 | . | . | . | . | 93.0
CN(CCn1ccnc1)Cc1cn(-c2ccccc2)nc1-c1ccc2c(c1)OCO2 | 9.8 | i | 3.6 | 16.2 | 60.1* | 90.0
CCCC(=O)N1c2ccccc2C(=C2SC(C(=O)OC)=C(C(=O)OC)S2)C(=S)C1(C)C | 37.8 | i | -4.6 | -3.9 | -20.8 | 87.0
O=C(CN1CCOCC1)NN=C1CCCCCCCCCCC1 | 4.3 | + | + | 6.8 | -8.9 | 102.0
O=C(O)c1ccccc1Nc1cc(Cl)c2nonc2c1[N+](=O)[O-] | 41.8* | i | 11.0 | 14.0 | . | 100.0
CCOc1ccccc1N1CCN(C(=O)CC(C)(C)C)CC1 | 6.2 | i | 11.3 | 35.7 | 72.9* | 99.0
O=[N+]([O-])c1c(Nc2ccc(O)cc2)cc(Cl)c2nonc12 | 39.2* | i | 9.4 | -174.4* | 18.4 | 138.0
Cc1c(NC(=S)NC(=O)C(C)(C)C)cccc1[N+](=O)[O-] | 34.5 | + | + | 26.5 | 8.4 | 98.0
CCOC(=O)C1=CCN(S(=O)(=O)c2ccccc2Cl)C1c1cccc(C)c1 (stereo not given) | -4.2 | . | . | . | . | 101.0
Cc1ccsc1CNC(=O)C1(C)CCCN1CC(C)C (stereo not given) | -2.5 | . | . | . | . | 97.0
CCCN1C(=O)c2ccccc2NC1c1ccc(Cl)c(Cl)c1 (stereo not given) | -3.7 | i | -8.2 | 7.1 | 15.6 | 96.0
CCC(C)C(=O)C(=O)N1CCC(n2nccc2NC(=O)CCOc2ccccc2)CC1 (stereo not given) | 3.6 | . | . | . | . | 94.0
O=C(CNC(=O)c1cccs1)c1ccc([N+](=O)[O-])cc1 | -9.2 | ? | -4.8 | 15.7 | 67.3* | 103.0
Fc1ccc(-c2ccnc(=S)[nH]2)cc1 | 39.0* | i | -5.0 | 14.8 | 43.6 | 99.0
CC1(C(=O)NS(=O)(=O)c2ccc(Cl)cc2)CCN1C(=O)CC1CC1 (stereo not given) | 10.3 | . | . | . | . | 103.0
O=C1C=CC(c2c[nH]c3ccccc23)CC1 (stereo not given) | . | . | . | . | . | 97.0
SMILES | MLLE-PAM2 inh | PABP FP inh | eIF4H FP inh | AI-2 QS mod | PHOSPHO1 block | ABCB6 inh MLPCN
O=C(CSc1nccn1-c1ccc(F)cc1)NCc1ccc2c(c1)OCO2 | -15.3 | i | -9.3 | 10.7 | 64.7* | 106.0
COC(=O)c1cccc(NC(=O)CSc2nc(O)c(-c3ccccc3)c(=O)[nH]2)c1 | 28.5 | + | ? | 3.1 | 33.5 | 97.0
CC1(C(=O)Nc2cccc3cccnc23)CCN1C(=O)Cc1ccc(Cl)cc1Cl (stereo not given) | 19.1 | . | . | . | . | 101.0
O=CN/C=C/c1cc(O)ccc1O | 32.8 | + | 93.9* | . | 33.4 | 100.0
COCc1cccc(-c2csc(C(C)(NC(C)=O)c3ccc(OC)cc3)n2)c1 (stereo not given) | 12.9 | . | . | . | . | 92.0
CC(=O)NC(C)(c1ccccc1)c1nc(-c2cccc3cccnc23)cs1 (stereo not given) | -15.2 | . | . | . | . | 96.0
COCCN1C=C2C(=O)C(C)(OC(=O)c3cccs3)C(=O)C=C2C=C1CCCC(=O)OC (stereo not given) | 21.0 | i | 64.2 | 41.4 | 35.3 | 97.0
O=C(COC(=O)c1cnccn1)NC1CCCc2ccccc21 (stereo not given) | -3.0 | . | . | . | . | 96.0
COCOc1ccc(-c2ncc(OCCN3CCCC3=O)nc2NC(=O)c2cc3ccccc3s2)cc1 | 2.5 | . | . | . | . | 100.0
COc1ccc(Cn2c(C)nc3c(c2=O)c2nc4ccccc4nc2n3Cc2ccco2)cc1 | -33.5 | . | . | . | . | 107.0
CCCn1c(N)c(N(CCOC)C(=O)c2cc(-c3ccco3)nc3ccccc23)c(=O)[nH]c1=O | 18.0 | i | 58.8* | -5.3 | 13.7 | 106.0
O=C(NC(Cc1ccccc1)C(=O)O)/C(=C\c1ccco1)NC(=O)c1ccccc1 (stereo not given) | 7.2 | + | 90.9* | 7.3 | -4.0 | 104.0
CCCCCn1ccc(=N)cc1 | -113.9 | . | . | 38.4 | 93.4* | 95.0
O=C(/C=C/c1ccco1)OCn1nnc2ccccc2c1=O | 5.3 | + | 67.5* | 10.6 | 16.6 | 98.0
O=C(C1CCCCC1)N1CCc2[nH]c3ccc(F)cc3c2C1 | -9.6 | i | 8.3 | 11.3 | -10.4 | 100.0
CC(C)C(=O)Nc1sc2c(c1-c1nc3ccccc3[nH]1)CCCC2 | -51.5 | i | -3.0 | 6.9 | 103.6* | 120.0
CC(C)(C)c1ccc(CNc2ccc([N+](=O)[O-])cn2)cc1 | -1.0 | i | -2.2 | -83.1* | 13.3 | 99.0
COc1ccc(O)c(/C=N/NC(=O)c2ccc(CSc3nc(C)cc(C)n3)cc2)c1 | 0.0 | i | 10.6 | 52.5 | -5.1 | 90.0
O=C1N2CCSC2=NC1(Nc1ccccn1)C(F)(F)F (stereo not given) | 29.2 | i | -5.7 | 11.4 | 13.7 | 104.0
Cc1ccc(C(=O)/C=C/c2cn(CC(O)CN3CCOCC3)c3ccccc23)cc1 (stereo not given) | -46.6 | i | 10.1 | . | -7.8 | 97.0
CCc1ccc(C(=O)CSc2ncn[nH]2)cc1 | 29.1 | i | -6.3 | 32.9 | 88.5* | 94.0
C=CCC1(CC=C)CCCN1C(=O)c1cc(COc2cccc(OC)c2)on1 | 6.8 | i | -1.5 | 12.8 | 12.1 | 99.0
COCCNC(=O)COc1ccc(C)cc1C(=O)c1cc(C#N)c(=O)n(C2CC2)c1 | -12.8 | + | + | 7.6 | 6.6 | 97.0
CC1=CCC(C(=O)O)C(C(=O)NC2CCCCC2)C1 (stereo not given) | 5.8 | i | 70.3* | 1.3 | 35.1 | 100.0
